# Source: PubChem BioAssay AID588475 (Sanford-Burnham Center for Chemical Genomics, 2011)
# The whole screen tested about 350,000 compounds, of which about 2,100 (0.6%) were called active. Only a selection was taken, and actives are over-represented in it overall. A number with no mark means an inactive call.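 How the source made its calls: active means inhibition of the ligand-induced calcium signal above about 50% at the single tested concentration (limit read from the data); inactive means the rest.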
# Test: antagonists of CRF-BP/CRF-R2 complex, primary screen, cell-based, HEK293, calcium dye fluorescence, uHTS (AID 588475)
# Conditions: CRF-induced calcium fluorescence, at 11.8 µM, active compounds read high
row,SMILES,inhibition
1,COc1cccc(NC(=S)NC(=O)c2c(Cl)c(C)nn2C)c1,-4.16%
2,Cc1ccc(S(=O)(=O)/N=C(\CN2CCOCC2)N2CCOCC2)cc1,12.5%
3,Cc1cc(C(=O)OC(C)C(=O)NC2CCCCC2C)c(C)o1 (configuration not stated),-2.53%
4,O=C(NC1CC1)C1CCCN(C(=O)NC2CCCCC2)C1 (configuration not stated),1.71%
5,CC(Nc1ccc([N+](=O)[O-])cc1[N+](=O)[O-])c1ccccc1 (configuration not stated),61.4% (active)
6,CC(NC(=O)COC(=O)C1CCN(S(=O)(=O)c2ccccc2C(F)(F)F)CC1)c1ccccc1 (configuration not stated),-1.56%
7,COC(=O)c1ccc(Cc2ccccc2)o1,53% (active)
8,COc1ccc(CC(NC(C)=O)C(=O)NC2CCN(C(=O)c3ccc(Cl)cc3)CC2)cc1 (configuration not stated),13.1%
9,COc1cc(NC(=O)c2ccccc2NS(=O)(=O)c2ccc(Cl)s2)cc(OC)c1,90.5% (active)
10,CCOc1ccc(NC(=O)Nc2cc(C)on2)cc1,-27.8%
11,O=C(c1nnc(-c2ccc(Cl)cc2)o1)C1CCCC1,1.38%
12,COc1cccc(-n2c(SCC(=O)NC3CCS(=O)(=O)C3)nc3ccccc3c2=O)c1 (configuration not stated),3.38%
13,O=C(N/N=C/c1cc(Br)c(O)c([N+](=O)[O-])c1)C(O)(c1ccccc1)c1ccccc1,4.64%
14,CC1=C(C(=O)N(C)C)C(c2ccccc2OC(F)F)NC(=O)N1 (configuration not stated),-0.09%
15,Cc1ccc(OCc2nnc(NC(=O)OCC(C)C)s2)cc1,-2.73%
16,O=C(O)CSCC(=O)Nc1ccc(C(F)(F)F)cc1,-14.8%
17,CC1CCN(C(=S)NC2CC3CCC2C3)CC1 (configuration not stated),18.3%
18,O=[N+]([O-])c1ncc(Br)cc1Nc1ccccc1,17.9%
19,O=C(Nc1cccn(Cc2c(Cl)cccc2Cl)c1=O)c1ccc(Cl)cc1,-7%

row,SMILES,inhibition
1,CCOc1cc(/C=N/NC(=O)OC)ccc1OCCSc1ccc(Cl)cc1,-13.1%
2,Cc1ccc(S(=O)(=O)c2c[nH]c3ccc(C)cc3c2=O)cc1,-6.79%
3,O=C(NCCS(=O)(=O)c1ccc(Br)cc1)c1ccccc1Cl,71.2% (active)
4,COc1ccc(/C=C2/CCCc3ccccc3C2=O)cc1,4.03%
5,Cc1cc(C)cc(C(=O)NC(CC(N)=O)c2ccc(N3CCC(N4CCCCC4)CC3)c([N+](=O)[O-])c2)c1 (configuration not stated),14.9%
6,CN1CCN(CC(=O)C23CC4CC(CC(C4)C2)C3)CC1,7.99%
7,O=C(NCC(=O)N(c1ccccc1)C(C(=O)NCC1CCCO1)c1ccccc1)c1cccs1 (configuration not stated),-1.33%
8,COc1ccc(Cl)cc1NC(=O)CNc1ccccc1F,61.7% (active)
9,Cc1ccc(C(=O)Nc2nnc(C3=COCCO3)o2)cc1C,51.4% (active)
10,Cc1ccccc1N1CCN(C2CCCN(C(=O)c3ocnc3C)C2)CC1 (configuration not stated),1%
11,O=C(C1CC(=O)N(c2ccc(Br)cc2)C1)N1CCCC1 (configuration not stated),76.7% (active)
12,CCCC(O)(CCC)C(=O)NN(C(=O)CCl)c1cccc(C)c1,4.46%
13,Cc1ccccc1C(CC(=O)c1cccs1)C(C#N)C#N (configuration not stated),-24.6%
14,C[C@@H]1CN([C@H](C)CO)C(=O)CCCn2nncc2CO[C@@H]1CN(C)C(=O)OCc1ccccc1,-0.52%
15,Cc1cc(NC(=O)CN2C(=O)NC(CC(C)C)C2=O)no1 (configuration not stated),56.2% (active)
16,O=C(COc1ccc(NC(=O)c2ccccc2[N+](=O)[O-])cc1)c1ccc(F)cc1,20.8%
17,COCc1[nH]nc2c1C(C1C=CCCC1)C(C#N)=C(N)O2 (configuration not stated),-8.71%
18,O=C(N/N=C/c1cccc2cccnc12)[C@H]1C[C@@H]1c1ccccc1,-18.3%
